In ChEMBL document CHEMBL4513216, “Probing the Open Global Health Chemical Diversity Library for Multistage-Active Starting Points for Next-Generation Antimalarials” (ACS Infect Dis, 2020) one finds INHIBITION data, which are given here for 54 compounds.

Screen size: about 69,000 compounds; about 8,600 (12%) showed an effect of 50% or more. The list comes from a sample in which strong results are over-represented; it also holds similar structures and randomly drawn compounds.

The test system of this assay is Plasmodium berghei. The experiment in a line: Screen against P. berghei liver stage (PbLuc), transformed with Luciferase, at 10uM. As to conditions: tested at 10 uM. It counts as functional, HepG2.
Consider `COCCN1CCC2(COCc3cnc(N4CCOCC4)nc32)C1` (centres undefined), for which the INHIBITION came out at 52.3%.
For the compound `COCCN(Cc1ccc(F)cc1Cl)C(=O)c1cnn(C)c1C`, the INHIBITION was 80.2%.
The result for `CC[C@@H]1N(CC2CCC2)CCC[C@]12CCC(=O)N2Cc1ccncc1` reads -8.51%.
`CC(=O)N1CCCN(C(C(=O)O)c2ccccc2OC(F)(F)F)CC1` (centres undefined): the INHIBITION was 15.2%.
On to `CCS(=O)(=O)N1CCOC2(CCCN(c3ccccn3)C2)C1` (centres undefined), for which the INHIBITION was determined as 50.7%.
For the compound `O=C(O)C1CN(Cc2cccc(-c3ccccn3)c2)CCO1` (centres undefined), the INHIBITION is on record as -1.45%.
Turning to `Cc1ccoc1C(=O)NC1CCN(CC(=O)N(C)c2ccccc2)CC1`, the INHIBITION is recorded as 22.3%.
As for `c1csc(CN2Cc3nccn3CC(Cn3cncn3)C2)c1` (centres undefined), the INHIBITION worked out at -22.1%.
Consider `CCCn1nc(C)c2c(C(F)F)cc(=O)n(CC(=O)O)c21`, for which the INHIBITION is reported as -7.59%.
In the case of `CN(C(=O)NCC1(CN2CCOCC2)CCCCC1)C1CC1` it was 0.0944%; in that of `N#Cc1ccnc(N2CCN(Cc3cccc(F)c3)CC2)c1`, -23.7%; in that of `O=C(c1cc(Br)c[nH]1)N1CCN(Cc2ccco2)CC1`, 55.4%.
For `OCCN1CCOC2(CCCN(c3cccc(F)c3)C2)C1` (centres undefined), the INHIBITION is 43.8%.
For `Cn1nc2c(cc1=O)CN(Cc1coc(-c3cccc(F)c3)n1)CC2`, the INHIBITION is 9.54%.
Turning to `Cc1cc(CN(C)C(=O)CC(C)C)no1`, the INHIBITION worked out at -7.93%.
Regarding `Cc1nc(N)cc(C2CN(C(=O)c3cscn3)CCO2)n1` (centres undefined), the INHIBITION is 35%.
With `CC(C)(CN)NS(=O)(=O)c1c(F)cccc1F`, the INHIBITION was -4.62%.
For the compound `CCS(=O)(=O)N1CCC2(CN(c3ccsc3)C(=O)CN2C)C1` (centres undefined), the INHIBITION is recorded as 1.9%.
On to `CCN1CC(C(=O)NCCn2cccc2)CC1=O` (centres undefined), for which the INHIBITION came to 43.9%.
The result for `Cc1cc(Cc2ccccc2F)cc(C2CCCNC2)n1` (centres undefined) reads 36.9%; that for `O=S(=O)(C1CC1)N1CC[C@]2(C[C@@H](Oc3ccccn3)CO2)C1`, 17.3%.
In the case of `CC(C)N1CC2(CCCN(Cc3noc(C4CCCC4)n3)C2)CCC1=O` (centres undefined), the INHIBITION stood at 50.5%.
The result for `CC(CCc1ccccc1F)C(=O)NS(=O)(=O)CC1CC1` (centres undefined) reads 10.6%.
Take `Cc1noc(C)c1CNC1CCN(c2ccccc2OC(F)F)C1` (centres undefined): the INHIBITION turned out to be 67.4%.
Turning to `Cn1nc(Cn2cccc2)c2c1CN(Cc1ccoc1)C2`, the INHIBITION was 24.6%.
Consider `c1ccc(Cc2nnc(CN3CCCC3Cn3cccn3)o2)cc1` (centres undefined), for which the INHIBITION is given as 24%.
`CN1CCN(Cc2cnc3n2CCN(CCc2ccccc2)C3)CC1`: the INHIBITION is listed as -18.2%.
The result for `COc1cc2c(cc1CN1CCc3sccc3C1C)OCO2` (centres undefined) reads 26.7%.
As to `Cc1ccc(CN2CCc3ncnc(C4CCOC4)c3CC2)s1` (centres undefined), the INHIBITION is reported as -31.6%.
As to `CCN(C)c1ncnc2c1CCN(C(=O)N1CCCC1)CC2`, the INHIBITION is recorded as -21.3%.
For the compound `CC(C)c1ccc(OCC(=O)N(C)C)cc1`, the INHIBITION is listed as -11.2%.
Regarding `NC(=O)CC1c2cccnc2C(=O)N1Cc1ccccc1` (centres undefined), the INHIBITION was -16.4%.
On to `CN(C(=O)CC1=CCCCC1)C1CCCN(CCc2ccccc2)C1` (centres undefined), for which the INHIBITION is 59.2%.
In the case of `CNc1nc(CNC(=O)Nc2cccc(CN(C)C)c2)cs1`, the INHIBITION was -0.74%.
As to `CC1(NC(=O)Cc2csc(-c3ccccc3Cl)n2)CCS(=O)(=O)C1` (centres undefined), the INHIBITION is 34.6%.
For the compound `COCCNS(=O)(=O)c1cccc(CSC)c1`, the INHIBITION is reported as 20.2%.
With `Cc1cc2nc(SCC(=O)N3CCOCC3)n(CCC(C)C)c(=O)c2[nH]1`, the INHIBITION was 45.8%.
For the compound `CSCCC1c2nc[nH]c2CCN1Cc1ccccc1C(F)(F)F` (centres undefined), the INHIBITION turned out to be 69.1%.
Consider `CCc1nc(C2CCCN2C(=O)c2cnns2)no1` (centres undefined), for which the INHIBITION is given as 29.765%.
The result for `N#CC1(NC(=O)c2ccc(F)cc2OC(F)F)CCOCC1` reads 8.12%; that for `COCCN1CCC2(C1)c1ccccc1S(=O)(=O)N2C` (centres undefined), 40.5%.
The result for `CCCS(=O)(=O)CCN1CCN(c2cc(F)ccc2F)CC1` reads 25.2%; that for `CN(Cc1ccccc1)CC(O)Cn1cnc2sccc2c1=O` (centres undefined), 10.675%.
On to `CCN1CCN(c2ncnc3c2CCN(C(=O)C2CC2)C3)CC1`, for which the INHIBITION was found to be 61.1%.
The result for `Cc1cc(C)c(C(=O)N2CCCC(O)(CN3CCCC3)C2)cc1C` (centres undefined) reads 34.9%; that for `CCOC(=O)CNC(=O)Cn1c(-c2ccoc2)nc(C)c1C`, 8.52%; that for `CC(NCCCc1cnn(C)c1)c1ccc(Br)s1` (centres undefined), 45.7%.
Consider `CCc1cc(N2CCC(N3CCSCC3)CC2)n2nccc2n1`, for which the INHIBITION was 35%.
Consider `CN(Cc1cnn(C)c1)C(=O)c1ccc(=O)n(C)n1`, for which the INHIBITION was -19.7%.
As for `COc1ccc(NC(=O)c2ccccc2NCc2ncnn2C)cc1`, the INHIBITION is reported as 47.4%.
Take `CC(=O)c1cccc(NC(=O)NCCc2nnc[nH]2)c1`: the INHIBITION was 66.5%.
As for `NC(=O)C1CCN(C(=O)NCCOc2ccc3c(c2)CCC3)CC1`, the INHIBITION is given as 5.45%.
Turning to `CCCc1nc(N[C@H]2COC[C@@H]2N2CCCC2)c2cnn(C)c2n1`, the INHIBITION is given as 25.8%.
As to `COCC1CN(c2ncc(F)cn2)Cc2cnn(C)c21` (centres undefined), the INHIBITION was determined as 19.6%.
